# Assay results as given in the supplement of paper PMC11732987, “Enantioselective OTUD7B fragment discovery through chemoproteomics screening and high-throughput optimisation” (Communications Chemistry, 2025).
# A number with no mark means an inactive call.
# Experiments:
# Assay in all cases: log2 ratio of Biotin-Ahx-Ub-VS probe labelling (fragment/DMSO); higher = less target engagement (more negative = stronger competition), active = hit call of the paper (q ≤ 0.05, log2 ratio ≤ -1)
# Settings in all cases: compound concentration: 200 uM; treatment time: 3 h
# USP19 = molecular target: T1, USP19 (UniProt O94966)
# T1 sequence (whole entry): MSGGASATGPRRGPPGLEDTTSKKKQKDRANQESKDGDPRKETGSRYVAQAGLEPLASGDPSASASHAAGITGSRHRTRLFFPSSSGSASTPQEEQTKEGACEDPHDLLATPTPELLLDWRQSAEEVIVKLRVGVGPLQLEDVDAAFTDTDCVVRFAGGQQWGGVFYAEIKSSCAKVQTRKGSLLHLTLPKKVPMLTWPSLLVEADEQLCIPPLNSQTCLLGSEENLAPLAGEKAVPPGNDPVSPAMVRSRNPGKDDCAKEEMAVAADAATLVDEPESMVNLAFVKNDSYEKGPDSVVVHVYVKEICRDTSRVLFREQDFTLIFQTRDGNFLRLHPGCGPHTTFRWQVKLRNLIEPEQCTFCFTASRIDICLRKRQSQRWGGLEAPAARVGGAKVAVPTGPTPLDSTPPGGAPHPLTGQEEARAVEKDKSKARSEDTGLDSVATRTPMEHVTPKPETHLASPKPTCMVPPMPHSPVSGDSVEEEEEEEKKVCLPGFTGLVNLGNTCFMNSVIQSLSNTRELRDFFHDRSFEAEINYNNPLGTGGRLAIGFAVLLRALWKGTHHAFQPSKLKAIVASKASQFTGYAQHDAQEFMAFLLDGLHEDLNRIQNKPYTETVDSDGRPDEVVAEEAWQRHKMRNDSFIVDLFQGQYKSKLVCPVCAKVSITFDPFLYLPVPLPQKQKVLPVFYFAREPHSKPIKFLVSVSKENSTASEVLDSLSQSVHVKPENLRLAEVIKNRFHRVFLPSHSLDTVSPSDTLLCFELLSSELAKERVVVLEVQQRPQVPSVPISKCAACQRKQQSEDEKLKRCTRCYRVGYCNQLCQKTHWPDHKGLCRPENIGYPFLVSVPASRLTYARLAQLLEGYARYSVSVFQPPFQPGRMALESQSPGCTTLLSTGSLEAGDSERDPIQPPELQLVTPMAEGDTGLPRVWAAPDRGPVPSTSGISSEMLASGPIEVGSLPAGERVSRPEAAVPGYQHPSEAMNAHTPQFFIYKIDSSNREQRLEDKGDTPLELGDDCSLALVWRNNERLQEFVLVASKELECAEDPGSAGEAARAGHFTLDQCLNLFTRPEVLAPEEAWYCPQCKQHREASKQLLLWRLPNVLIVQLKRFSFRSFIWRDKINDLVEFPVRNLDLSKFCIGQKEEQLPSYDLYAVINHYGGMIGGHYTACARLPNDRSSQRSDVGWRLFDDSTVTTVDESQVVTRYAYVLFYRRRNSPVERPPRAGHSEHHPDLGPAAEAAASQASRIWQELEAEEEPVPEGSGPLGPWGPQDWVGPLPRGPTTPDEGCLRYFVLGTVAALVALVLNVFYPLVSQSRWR
# Outline: (§1)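 Triplicate samples of HEK293T lysate, 495 µg each, received fragment at 200 µM or vehicle for 3 h, followed by Biotin-Ahx-Ub-VS (0.5 µM final) for 1 h. After NeutrAvidin enrichment of labelled DUBs and LysC/trypsin digestion, peptides were run by diaPASEF LC-MS/MS. The values are average log2 fragment/vehicle ratios from global-median-normalised Spectronaut label-free quantities, tested by unpaired t-test on proteins having ≥2 unique peptides.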
# USP22 = molecular target: T2, USP22 (UniProt Q9UPT9)
# T2 sequence (whole entry): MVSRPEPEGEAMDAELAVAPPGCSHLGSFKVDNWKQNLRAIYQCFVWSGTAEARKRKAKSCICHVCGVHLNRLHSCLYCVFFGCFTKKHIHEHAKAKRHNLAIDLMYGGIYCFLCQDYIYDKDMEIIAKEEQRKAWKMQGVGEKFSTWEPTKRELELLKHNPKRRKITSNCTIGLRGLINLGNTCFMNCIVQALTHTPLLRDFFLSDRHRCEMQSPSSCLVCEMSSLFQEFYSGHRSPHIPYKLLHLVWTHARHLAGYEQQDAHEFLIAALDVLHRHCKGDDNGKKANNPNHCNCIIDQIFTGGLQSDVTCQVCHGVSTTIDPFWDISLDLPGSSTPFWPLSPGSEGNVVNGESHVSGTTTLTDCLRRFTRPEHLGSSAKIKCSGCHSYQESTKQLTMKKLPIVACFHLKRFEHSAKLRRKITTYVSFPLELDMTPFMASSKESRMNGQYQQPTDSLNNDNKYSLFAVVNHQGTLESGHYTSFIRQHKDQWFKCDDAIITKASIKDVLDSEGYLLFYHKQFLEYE
# Outline: as §1
# USP24 = USP24 (UniProt Q9UPU5)
# Sequence of USP24 (Q9UPU5 whole entry): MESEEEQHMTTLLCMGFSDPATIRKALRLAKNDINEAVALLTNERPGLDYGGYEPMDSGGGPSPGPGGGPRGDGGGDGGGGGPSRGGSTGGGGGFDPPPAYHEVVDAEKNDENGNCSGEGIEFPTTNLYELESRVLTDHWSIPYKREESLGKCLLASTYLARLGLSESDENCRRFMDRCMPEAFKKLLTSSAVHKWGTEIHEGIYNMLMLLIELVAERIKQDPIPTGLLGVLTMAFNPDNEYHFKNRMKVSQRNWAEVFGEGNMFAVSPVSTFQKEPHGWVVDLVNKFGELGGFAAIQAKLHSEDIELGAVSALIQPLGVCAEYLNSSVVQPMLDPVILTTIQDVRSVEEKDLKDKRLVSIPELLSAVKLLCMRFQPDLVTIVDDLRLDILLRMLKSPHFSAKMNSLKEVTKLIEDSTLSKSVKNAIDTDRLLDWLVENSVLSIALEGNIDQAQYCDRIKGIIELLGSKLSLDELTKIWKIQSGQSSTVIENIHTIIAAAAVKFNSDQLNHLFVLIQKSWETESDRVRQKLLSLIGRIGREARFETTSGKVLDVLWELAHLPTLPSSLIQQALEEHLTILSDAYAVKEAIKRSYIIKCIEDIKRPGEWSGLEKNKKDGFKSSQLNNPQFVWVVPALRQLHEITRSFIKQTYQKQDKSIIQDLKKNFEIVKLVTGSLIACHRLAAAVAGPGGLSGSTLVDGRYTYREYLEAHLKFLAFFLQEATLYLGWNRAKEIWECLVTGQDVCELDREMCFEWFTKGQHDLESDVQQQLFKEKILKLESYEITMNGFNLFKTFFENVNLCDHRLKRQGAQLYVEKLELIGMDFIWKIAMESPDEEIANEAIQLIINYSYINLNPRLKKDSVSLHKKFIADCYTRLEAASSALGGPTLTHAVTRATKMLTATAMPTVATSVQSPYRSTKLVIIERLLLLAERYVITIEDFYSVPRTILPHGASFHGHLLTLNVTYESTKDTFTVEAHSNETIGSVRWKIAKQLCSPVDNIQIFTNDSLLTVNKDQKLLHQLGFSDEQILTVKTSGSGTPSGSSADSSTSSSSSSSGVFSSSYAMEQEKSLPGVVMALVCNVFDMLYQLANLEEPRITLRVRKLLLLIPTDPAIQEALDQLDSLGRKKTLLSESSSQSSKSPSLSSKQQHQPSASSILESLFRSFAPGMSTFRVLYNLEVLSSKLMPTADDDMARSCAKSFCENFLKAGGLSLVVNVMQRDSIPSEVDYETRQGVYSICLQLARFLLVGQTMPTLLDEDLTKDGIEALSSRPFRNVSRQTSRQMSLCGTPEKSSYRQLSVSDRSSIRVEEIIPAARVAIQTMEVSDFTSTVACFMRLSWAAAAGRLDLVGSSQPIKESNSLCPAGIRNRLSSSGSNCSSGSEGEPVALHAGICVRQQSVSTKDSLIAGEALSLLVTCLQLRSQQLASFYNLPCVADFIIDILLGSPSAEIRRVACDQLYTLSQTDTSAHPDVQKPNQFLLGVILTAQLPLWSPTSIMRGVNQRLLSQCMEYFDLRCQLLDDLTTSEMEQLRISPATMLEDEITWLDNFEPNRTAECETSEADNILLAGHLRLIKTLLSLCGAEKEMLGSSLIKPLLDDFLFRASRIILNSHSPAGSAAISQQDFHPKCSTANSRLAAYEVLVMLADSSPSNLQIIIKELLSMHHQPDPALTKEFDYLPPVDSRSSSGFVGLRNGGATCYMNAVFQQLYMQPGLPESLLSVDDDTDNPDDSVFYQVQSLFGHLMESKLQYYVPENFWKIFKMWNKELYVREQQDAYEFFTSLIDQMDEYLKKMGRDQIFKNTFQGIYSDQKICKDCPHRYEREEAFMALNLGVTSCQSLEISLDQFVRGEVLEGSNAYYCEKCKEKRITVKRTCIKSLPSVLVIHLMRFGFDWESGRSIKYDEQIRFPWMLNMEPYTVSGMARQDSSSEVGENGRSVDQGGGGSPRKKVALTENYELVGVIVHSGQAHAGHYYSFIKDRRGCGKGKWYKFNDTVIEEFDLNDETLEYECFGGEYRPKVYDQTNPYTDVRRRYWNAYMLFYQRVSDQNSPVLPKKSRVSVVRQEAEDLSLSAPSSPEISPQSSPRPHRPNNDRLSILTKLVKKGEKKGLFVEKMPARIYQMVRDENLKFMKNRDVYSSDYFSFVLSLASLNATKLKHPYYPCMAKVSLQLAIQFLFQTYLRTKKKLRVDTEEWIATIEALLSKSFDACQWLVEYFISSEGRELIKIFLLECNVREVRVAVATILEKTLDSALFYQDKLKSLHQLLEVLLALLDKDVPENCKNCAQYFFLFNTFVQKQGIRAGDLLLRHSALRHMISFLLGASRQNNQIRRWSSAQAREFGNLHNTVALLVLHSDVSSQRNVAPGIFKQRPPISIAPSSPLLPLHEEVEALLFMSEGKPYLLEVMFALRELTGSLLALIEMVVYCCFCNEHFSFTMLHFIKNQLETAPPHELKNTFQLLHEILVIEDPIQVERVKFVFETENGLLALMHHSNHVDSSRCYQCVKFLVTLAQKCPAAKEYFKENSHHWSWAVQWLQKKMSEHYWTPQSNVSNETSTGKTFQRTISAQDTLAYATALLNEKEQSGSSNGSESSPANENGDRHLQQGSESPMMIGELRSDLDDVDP
# Outline: as §1
# USP25 = molecular target: T3, USP25 (UniProt Q9UHP3)
# T3 sequence (whole entry): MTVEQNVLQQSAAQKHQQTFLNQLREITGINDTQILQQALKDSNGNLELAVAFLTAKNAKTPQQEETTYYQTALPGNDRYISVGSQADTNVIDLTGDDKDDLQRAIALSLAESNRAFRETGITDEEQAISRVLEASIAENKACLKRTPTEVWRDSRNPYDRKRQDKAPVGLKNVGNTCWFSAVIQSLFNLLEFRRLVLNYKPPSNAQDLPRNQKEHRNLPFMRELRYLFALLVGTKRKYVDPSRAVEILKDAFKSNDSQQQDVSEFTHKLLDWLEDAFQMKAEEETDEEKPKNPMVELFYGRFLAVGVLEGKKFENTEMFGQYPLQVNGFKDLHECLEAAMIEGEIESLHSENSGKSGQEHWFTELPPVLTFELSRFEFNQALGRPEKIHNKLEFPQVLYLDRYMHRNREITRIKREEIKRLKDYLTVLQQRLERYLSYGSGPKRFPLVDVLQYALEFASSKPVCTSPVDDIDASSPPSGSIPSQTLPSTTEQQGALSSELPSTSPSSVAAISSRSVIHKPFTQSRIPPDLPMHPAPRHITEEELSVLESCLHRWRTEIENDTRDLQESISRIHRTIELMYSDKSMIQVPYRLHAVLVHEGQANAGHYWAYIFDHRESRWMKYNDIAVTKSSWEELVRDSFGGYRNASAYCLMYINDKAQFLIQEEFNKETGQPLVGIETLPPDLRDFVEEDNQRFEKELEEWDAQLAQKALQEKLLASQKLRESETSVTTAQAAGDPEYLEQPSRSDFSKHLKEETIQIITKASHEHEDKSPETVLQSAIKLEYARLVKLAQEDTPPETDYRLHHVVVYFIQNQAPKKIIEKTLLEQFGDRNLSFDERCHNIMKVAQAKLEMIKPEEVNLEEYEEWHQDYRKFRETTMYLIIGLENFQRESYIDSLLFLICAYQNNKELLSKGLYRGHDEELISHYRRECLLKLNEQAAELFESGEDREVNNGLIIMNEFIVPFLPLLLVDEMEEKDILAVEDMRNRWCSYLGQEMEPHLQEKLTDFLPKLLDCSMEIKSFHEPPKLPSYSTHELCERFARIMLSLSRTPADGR
# Outline: as §1
# USP28 = molecular target: T4, USP28 (UniProt Q96RU2)
# T4 sequence (whole entry): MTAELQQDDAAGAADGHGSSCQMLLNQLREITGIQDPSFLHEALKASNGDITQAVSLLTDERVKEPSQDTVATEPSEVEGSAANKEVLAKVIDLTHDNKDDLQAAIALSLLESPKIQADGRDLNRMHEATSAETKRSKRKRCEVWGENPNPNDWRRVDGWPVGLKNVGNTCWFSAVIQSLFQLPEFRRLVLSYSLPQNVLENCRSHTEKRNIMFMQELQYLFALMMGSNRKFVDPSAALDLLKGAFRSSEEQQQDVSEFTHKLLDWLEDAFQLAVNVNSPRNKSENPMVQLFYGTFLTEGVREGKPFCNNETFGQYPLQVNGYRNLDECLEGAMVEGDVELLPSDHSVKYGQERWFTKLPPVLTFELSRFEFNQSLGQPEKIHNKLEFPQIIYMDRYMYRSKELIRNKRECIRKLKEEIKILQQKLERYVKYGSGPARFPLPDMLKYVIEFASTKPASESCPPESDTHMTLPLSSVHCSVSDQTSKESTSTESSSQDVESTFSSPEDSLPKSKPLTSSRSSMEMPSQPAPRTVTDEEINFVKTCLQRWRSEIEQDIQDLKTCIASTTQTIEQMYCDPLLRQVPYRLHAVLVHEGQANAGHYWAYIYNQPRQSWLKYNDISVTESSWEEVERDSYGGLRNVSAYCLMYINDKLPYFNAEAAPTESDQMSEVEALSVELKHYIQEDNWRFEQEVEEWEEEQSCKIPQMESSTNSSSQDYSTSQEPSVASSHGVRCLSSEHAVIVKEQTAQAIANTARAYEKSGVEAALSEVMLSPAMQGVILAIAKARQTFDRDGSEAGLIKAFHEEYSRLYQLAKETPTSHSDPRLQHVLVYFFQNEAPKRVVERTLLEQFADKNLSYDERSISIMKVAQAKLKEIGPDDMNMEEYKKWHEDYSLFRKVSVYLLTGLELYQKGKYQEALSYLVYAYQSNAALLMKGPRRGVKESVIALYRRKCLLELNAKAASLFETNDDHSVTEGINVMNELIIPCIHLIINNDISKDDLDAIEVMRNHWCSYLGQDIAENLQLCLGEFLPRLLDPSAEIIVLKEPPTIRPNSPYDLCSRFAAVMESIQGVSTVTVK
# Outline: as §1
smiles,measurement,setting,value
NS(=O)(=O)c1ccc(Cl)c(NC(=O)CCl)c1,log2 ratio of Biotin-Ahx-Ub-VS probe labelling,USP19,-0.307
same,log2 ratio of Biotin-Ahx-Ub-VS probe labelling,USP22,-0.46
same,log2 ratio of Biotin-Ahx-Ub-VS probe labelling,USP24,-0.149
same,log2 ratio of Biotin-Ahx-Ub-VS probe labelling,USP25,-1.57 (active)
same,log2 ratio of Biotin-Ahx-Ub-VS probe labelling,USP28,-1.42 (active)
